Data as given in PubChem BioAssay AID1159580 (chemical genetic matrix, 2015).
Several values for one entry are separate records, joined by “and”; a condition that tells them apart may be missing. Equal values may be shown once. In all, about 5,500 compounds went through this assay and about 2,000 (36%) were called active. Roughly 18% stayed inconclusive and do not appear here. No stated cut-off is given here; in the data, active means normalized growth mostly below about 0.91 (no sharp cut-off); inconclusive means no clear call, values can overlap the other calls; inactive means mostly above about 0.92. The list shows a part of the results.

Assay: chemical genetic growth profiling, strain panel (AID 1159580);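 further: tested at 20 µM; growth read once vehicle control cultures reached saturation at 30 °C; 1 = growth at the plate median or of vehicle wells; lower values mean less growth of the strain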
Conditions: S. cerevisiae deletion strains, growth OD

Measured: normalized growth

Cc1ccc(-c2cc(C(F)(F)F)nn2-c2ccc(S(N)(=O)=O)cc2)cc1
inactive: locus YAL013W, strain DEP1, active compounds read low 1 | locus YAL021C, strain ccr4, active compounds read low 1 | locus YAL026C, strain drs2, active compounds read low 1.03 | locus YAL030W, strain snc1, active compounds read low 1.03 | locus YBL061C, strain skt5, active compounds read low 1.02 | locus YBR009C, strain hhf1, active compounds read low 1.03 | locus YBR021W, strain FUR4, active compounds read low 1 | locus YBR023C, strain chs3, active compounds read low 1.02 | locus YBR171W, strain sec66, active compounds read low 1.05 | locus YBR229C, strain ROT2, active compounds read low 0.992 | locus YBR231C, strain swc5, active compounds read low 1.05 | locus YBR279W, strain paf1, active compounds read low 1.02 | locus YCL011C, strain gbp2, active compounds read low 1.03 | locus YCL016C, strain dcc1, active compounds read low 1.03 | locus YCL029C, strain bik1, active compounds read low 1.04 | locus YCL061C, strain MRC1, active compounds read low 1.02 | locus YCL069W, strain vba3, active compounds read low 1.03 | locus YCR088W, strain abp1, active compounds read low 1.02 | locus YDL005C, strain med2, active compounds read low 1.03 | locus YDL035C, strain GPR1, active compounds read low 0.979 | locus YDL040C, strain nat1, active compounds read low 1.03 | locus YDL074C, strain BRE1, active compounds read low 0.975 | locus YDL101C, strain DUN1, active compounds read low 1.02 | locus YDL134C, strain PPH21, active compounds read low 0.999 | locus YDL185W, strain tfp1, active compounds read low 1.02 | locus YDL192W, strain arf1, active compounds read low 0.998 | locus YDR001C, strain nth1, active compounds read low 1.02 | locus YDR069C, strain doa4, active compounds read low 1.02 | locus YDR101C, strain arx1, active compounds read low 1.01 | locus YDR137W, strain rgp1, active compounds read low 1.02 | locus YDR150W, strain NUM1, active compounds read low 1 | locus YDR159W, strain sac3, active compounds read low 1.02 | locus YDR162C, strain NBP2, active compounds read low 0.988 | locus YDR195W, strain ref2 1.05 | locus YDR297W, strain sur2, active compounds read low 1.02 | locus YDR318W, strain mcm21, active compounds read low 1.02 | locus YDR334W, strain swr1, active compounds read low 1.04 | locus YDR335W, strain msn5, active compounds read low 1.03 | locus YDR388W, active compounds read low 1.01 | locus YDR392W, strain spt3, active compounds read low 1.03 | locus YDR502C, strain sam2, active compounds read low 1 | locus YEL003W, strain gim4, active compounds read low 1.03 | locus YEL037C, strain rad23, active compounds read low 1.03 | locus YEL061C, strain CIN8 (second series), active compounds read low 1.04 | locus YEL061C, strain CIN8, active compounds read low 0.994 | locus YER015W, strain faa2, active compounds read low 1.03 | locus YER016W, strain bim1, active compounds read low 1.03 | locus YER110C, active compounds read low 1.02 | locus YER111C, strain swi4, active compounds read low 1.05 | locus YER155C, strain BEM2 (second series), active compounds read low 1.04 | locus YER155C, strain BEM2, active compounds read low 1.01 | locus YER167W, strain BCK2, active compounds read low 0.998 | locus YFR010W, strain ubp6, active compounds read low 1.04 | locus YGL078C, strain dbp3, active compounds read low 0.996 | locus YGL086W, strain mad1, active compounds read low 0.991 | locus YGL167C, strain pmr1, active compounds read low 1.04 | locus YGL173C, strain kem1, active compounds read low 1.01 | locus YGL227W, strain vid30, active compounds read low 1.04 | locus YGL240W, strain doc1, active compounds read low 1.04 | locus YGL248W, strain PDE1, active compounds read low 0.996 | locus YGL253W, strain hxk2, active compounds read low 1.02 | locus YGR078C, strain PAC10, active compounds read low 1.01 | locus YGR135W, strain pre9, active compounds read low 1.02 | locus YGR229C, strain SMI1, active compounds read low 0.998 | locus YGR252W, strain gcn5, active compounds read low 0.962 | locus YHR013C, strain ard1, active compounds read low 1.06 | locus YHR027C, strain rpn1, active compounds read low 1.03 | locus YHR030C, strain SLT2, active compounds read low 1.01 and 0.968 | locus YHR079C, strain IRE1 (second series), active compounds read low 1.02 | locus YHR079C, strain IRE1, active compounds read low 0.963 | locus YHR094C, strain hxt1, active compounds read low 1.01 | locus YHR129C, strain ARP1, active compounds read low 1 | locus YHR142W, strain chs7, active compounds read low 1.03 | locus YHR200W, strain rpn10, active compounds read low 1.01 | locus YIL066C, strain RNR3, active compounds read low 0.994 | locus YIL073C, strain SPO22, active compounds read low 0.994 | locus YIL125W, strain kgd1, active compounds read low 1.01 | locus YIR030C, strain dcg1, active compounds read low 1.01 | locus YJL092W, strain hpr5, active compounds read low 1.02 | locus YJL095W, strain BCK1 (second series), active compounds read low 1.02 | locus YJL095W, strain BCK1, active compounds read low 1.04 and 0.974 | locus YJL115W, strain asf1, active compounds read low 1.03 | locus YJL129C, strain trk1, active compounds read low 1.06 | locus YJL134W, strain LCB3, active compounds read low 1 | locus YJL154C, strain vps35, active compounds read low 1.02 | locus YJL164C, strain tpk1, active compounds read low 1.03 | locus YJL166W, strain qcr8, active compounds read low 1.01 | locus YJL168C, strain set2, active compounds read low 1.02 | locus YJL187C, strain SWE1 (second series), active compounds read low 1.03 | locus YJL187C, strain SWE1, active compounds read low 1.02 | locus YJR043C, strain POL32, active compounds read low 1.01 | locus YJR066W, strain TOR1, active compounds read low 0.974
